A short description of experiment [1]: APR_HepG2_P-H2AX_72hr: Apredica 72-hour HepG2 Assay for H2AX Phosphorylation (AID 2282916).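 Further: phospho-histone H2A.x immunostain intensity per cell marking DNA damage.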 Conditions: imaging, actives raise or lower the signal. In a few lines:
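Human hepatoma HepG2 cells are dosed across ten concentrations (0.39 to 200 uM, 0.5% v/v DMSO) and incubated 72 hr. Phospho-histone H2A.x is then detected by antibody staining alongside c-Jun and Hoechst, and quantified by automated fluorescence imaging.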

A short description of experiment [2]: APR_HepG2_MitoMembPot_72hr: Apredica 72-hour HepG2 Assay for Mitochondrial Membrane Potential (AID 2282917). The following applies: imaging, actives raise or lower the signal. Summed up: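 HepG2 cells dosed 72 hr with compound at 0.39–200 uM in duplicate, 0.5% v/v DMSO final. Mitochondria stained with 250 nM MitoTracker Red CMXRos for 30 min before formaldehyde fixation, imaged by high-content fluorescence; bidirectional fit versus DMSO.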

Experiment [3] can be described thus: APR_HepG2_MitoticArrest_72hr: Apredica 72-hour HepG2 Assay for Mitotic Arrest (AID 2282918). Conditions: high-content imaging, actives raise or lower the signal. Summed up:
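Mitotic arrest in HepG2 is scored from phospho-histone H3 staining after 72 hr dosing across 0.39–200 uM, with DMSO at 0.5% v/v. Nuclei are identified by Hoechst 33342 and fluorescence intensity is quantified per cell.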

The nature of experiment [4]: APR_HepG2_MicrotubuleCSK_72hr: Apredica 72-hour HepG2 Assay for Microtubule CSK Stabilty (AID 2282919). Conditions: HepG2 microtubule cytoskeleton, high-content imaging, actives raise or lower the signal. Summed up: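 HepG2, 72 hr cmpd exposure, 0.39–200 uM (10 pts, duplicate), 0.5% DMSO. 3.7% formaldehyde fix, 0.5% Triton perm, anti-alpha-tubulin/Cy5 plus Hoechst. HCS fluorescence intensity; bidirectional fit vs DMSO baseline; taxol as positive control.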

Experiment [5] is described as follows: APR_HepG2_P-H2AX_24hr: Apredica 24-hour HepG2 Assay for H2AX Phosphorylation (AID 2282920). Conditions: high-content imaging, actives raise or lower the signal. In a few lines: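 Signal comes from a FITC-labeled secondary detecting phospho-histone H2A.x in fixed HepG2 cells, quantified by automated imaging at 20x. Dosing ran 24 hr across 0.39–200 uM with 0.5% v/v DMSO.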

The nature of experiment [6]: APR_HepG2_StressKinase_72hr: Apredica 72-hour HepG2 Assay for Stress Kinase (AID 2282921). The following applies: HepG2 stress kinase (phospho-c-Jun) imaging, actives raise or lower the signal. Summed up:
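After a 72 h compound treatment spanning 0.39 to 200 uM, formaldehyde-fixed cells are labelled for phosphorylated c-Jun and nuclei, imaged by automated fluorescence microscopy, and activity is fitted in both directions relative to DMSO controls.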

Experiment [7] in a line: APR_HepG2_StressKinase_24hr: Apredica 24-hour HepG2 Assay for Stress Kinase (AID 2282922). Conditions: HepG2 stress kinase (phospho-c-Jun) imaging, actives raise or lower the signal. In a few lines:
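Read-out: phospho-c-Jun immunofluorescence (Cy3 secondary) quantified by high-content imaging at 20x, nuclei defined by Hoechst 33342. Human HepG2 liver cells dosed 24 hr, 0.39–200 uM, DMSO 0.5% v/v; gain or loss of signal fitted relative to DMSO.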

A short description of experiment [8]: APR_HepG2_p53Act_72hr: Apredica 72-hour HepG2 Assay for p53 Activation (AID 2282923).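 Further: average cellular p53 protein immunofluorescence intensity in HepG2 cells.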 Conditions: high-content imaging, actives raise or lower the signal. Summed up:
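Imaging-based endpoint: after 72 hr compound exposure (up to 200 uM, 0.5% DMSO), fixed and permeabilized monolayers were labelled with anti-p53 antibody and imaged; signal change in either direction was fitted relative to DMSO controls.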

A short description of experiment [9]: APR_HepG2_MitoMass_72hr: Apredica 72-hour HepG2 Assay for Mitochondrial Mass (AID 2282924).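 Further: MitoTracker Red CMXRos stain intensity per cell imaged as mitochondrial mass.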 Conditions: high-content imaging, actives raise or lower the signal. Summed up:
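Read-out: MitoTracker Red fluorescence intensity from automated imaging (20x, six fields per well) in human HepG2 liver cells. Dosing ran 72 hr, 0.39–200 uM, 0.5% DMSO; bidirectional curve fitting versus DMSO baseline.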

Experiment [10] is described as follows: APR_HepG2_NuclearSize_72hr: Apredica 72-hour HepG2 Assay for Nuclear Size (AID 2282925). Conditions: high-content imaging, actives raise or lower the signal. Summed up: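 Read-out: nuclear diameter from Hoechst 33342 images (ArrayScan, 20x, six fields/well), via cell-cycle image analysis. HepG2 were dosed 0.39–200 uM for 72 hr in 0.5% DMSO. Bidirectional fit relative to DMSO.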

The structures appear in SMILES notation. Active and inactive are the calls of the source. How the source made its calls: active means hit-call score of the fitted dose curve at least 0.9, where 1 is the maximum; inactive means score below 0.9.

For `OCC(O)CO`, the call in [1], in experiment [2], in experiment [3], in experiment [4], in experiment [5] and in [6] was inactive. For the same compound, the call in experiment [7], in experiment [8], in [9] and in [10] was inactive.
Take `O=C(O)CC(O)(CC(=O)O)C(=O)O`: the compound was called inactive in experiment [1], in experiment [2], in experiment [3], in experiment [4], in experiment [5] and in experiment [6]. Further, the compound was called inactive in experiment [7], in experiment [8], in experiment [9] and in experiment [10].
As for `O=[Si]=O`, the call in experiment [1], in experiment [2], in experiment [3], in [4], in experiment [5] and in experiment [6] was inactive. The compound was called inactive in experiment [7], in experiment [8], in experiment [9] and in [10].
In general, AC50 refers to the concentration at which the activity in the assay is half-maximal. Regarding `COC(=O)[C@H]1[C@H]2C[C@@H]3c4[nH]c5cc(OC)ccc5c4CCN3C[C@H]2C[C@@H](OC(=O)c2cc(OC)c(OC)c(OC)c2)[C@@H]1OC`, the AC50 in experiment [1] was 23.9 µM (active); in experiment [2], 48 µM (active); in [3], 16.3 µM (active); in experiment [4], 39.4 µM (active); in experiment [5] it was 30.1 µM (active); in experiment [7] it was 55.1 µM (active). The AC50 is 24.6 µM (active) in experiment [8] and 28.8 µM (active) in experiment [9]. For the same compound, the call in [6] and in experiment [10] was inactive.
On to `CN(C)C(=O)NC1(c2ccccc2)CCN(CCC[C@]2(c3ccc(Cl)c(Cl)c3)CCCN(C(=O)c3ccccc3)C2)CC1`, for which the AC50 in experiment [1] is 15.1 µM (active); in [2] it was 25.4 µM (active); in [3], 9.82 µM (active); in experiment [5], 22.5 µM (active); in [6] it was 25 µM (active); in experiment [8], 10.3 µM (active). Besides, the compound was classed as inactive in experiment [4], in experiment [7] and in experiment [10].
In the case of `NC(=Nc1ccccc1)Nc1ccccc1`, the AC50 was 22.4 µM (active) in [1]; 22.8 µM (active) in [3]; 34 µM (active) in experiment [4]; 10.3 µM (active) in experiment [6]; 23.4 µM (active) in experiment [8]. Further, the compound was classed as inactive in [2], in experiment [5], in [7], in experiment [9] and in experiment [10].
On to `CCc1cc(C2=C(C(=O)O)N(c3ccccc3C(F)(F)F)S(=O)(=O)c3ccccc32)cc2c1OCO2`, for which the compound was classed as inactive in experiment [1], in experiment [2], in experiment [3], in experiment [4], in experiment [5] and in [6]. The compound was called inactive in experiment [7], in experiment [8] and in experiment [10].
Consider `Cc1ccc(C(C)(C)C)c(O)c1`, for which the AC50 was 105 µM (active) in experiment [1], 111 µM (active) in experiment [2], 100 µM (active) in experiment [3] and 110 µM (active) in [5]. The result in [4], in experiment [6], in experiment [7], in [8] and in experiment [10] was inactive.
For `NCCOCCOCCN`, the AC50 in experiment [1] was 6.09 µM (active); in experiment [3] it was 15.8 µM (active); in experiment [4], 96.6 µM (active); in experiment [5] it was 76.5 µM (active); in experiment [7] it was 100 µM (active); in experiment [8] it was 7.09 µM (active). In addition, the AC50 in experiment [9] is 84.5 µM (active); in [10], 3.84 µM (active). Besides, the call in [2] and in experiment [6] was inactive.
Regarding `CCCCC(CC)COP(=O)(OCC(CC)CCCC)OCC(CC)CCCC` (stereo unspecified), the AC50 in [1] was 46.1 µM (active); in experiment [3], 31.5 µM (active); in experiment [4], 51.5 µM (active); in [5], 68 µM (active); in experiment [8], 42.5 µM (active). The call in experiment [2], in experiment [6], in experiment [7] and in [10] was inactive.
In the case of `O=C(N[C@@H](c1ccccc1)[C@@H]1CCCCN1)c1cccc(C(F)(F)F)c1Cl`, the AC50 is 6.64 µM (active) in [1], 9.47 µM (active) in experiment [3], 14.3 µM (active) in experiment [5] and 34.3 µM (active) in [9]. The outcome in [2], in experiment [4], in experiment [6], in experiment [7] and in [10] was inactive.
Regarding `CO[C@@H]1COCC[C@@H]1N[C@@H]1CC[C@@](C(=O)N2CCc3ncc(C(F)(F)F)cc3C2)(C(C)C)C1`, the compound was classed as inactive in experiment [1], in [2], in experiment [4], in [5], in experiment [6] and in [7]. For the same compound, the outcome in experiment [8] and in experiment [10] was inactive.
In the case of `CC(N)=O`, the outcome in experiment [1], in experiment [2], in [3], in experiment [4], in [5] and in experiment [6] was inactive. The compound was classed as inactive in experiment [7], in experiment [9] and in [10].
As to `O=Cc1ccccc1C=O`, the call in [1], in [2], in [3], in [4], in [5] and in experiment [6] was inactive. The outcome in experiment [7], in experiment [9] and in [10] was inactive.
As for `CC(C)c1cccc(C(C)C)c1`, the call in experiment [1], in experiment [2], in experiment [3], in experiment [4], in experiment [5] and in experiment [6] was inactive. The outcome in experiment [7] and in [10] was inactive.
Take `CCC(C)N(C)C(=O)c1cc2ccccc2c(-c2ccccc2Cl)n1` (stereo unspecified): the compound was classed as inactive in experiment [1], in [4], in experiment [6], in [8] and in [10]. In addition, the concentration at half-maximal activity (AC50) in [2] is 67.7 µM (active); in experiment [5] it was 69.8 µM (active); in experiment [7], 69.2 µM (active); in [9] it was 66.4 µM (active).
On to `CS(=O)(=O)c1ccc([C@@H](C[C@H]2CCC(=O)C2)C(=O)Nc2cnccn2)cc1Cl`, for which the result in experiment [1], in experiment [2], in experiment [4], in experiment [5], in experiment [6] and in experiment [7] was inactive. Also, the compound was called inactive in experiment [8] and in [10]. The AC50 in experiment [9] is 43.7 µM (active).
For `O=NO`, the call in experiment [1], in [2], in experiment [3], in [4], in [5] and in [6] was inactive. Besides, the compound was classed as inactive in [7], in experiment [9] and in experiment [10].
Take `CCCCOC(=O)CCCCC(=O)OCCCC`: the compound was classed as inactive in experiment [1], in experiment [2], in [3], in [4], in experiment [5] and in [6]. The outcome in experiment [7] and in experiment [10] was inactive.
Take `CN(C)C(=O)NC1(c2ccccc2)CCN(CC[C@@]2(c3ccc(F)c(F)c3)CN(C(=O)c3ccccc3)CCO2)CC1`: the half-maximal activity concentration (AC50) in [1] was 91.8 µM (active); in [3] it was 86 µM (active); in experiment [4], 82.9 µM (active); in experiment [6] it was 104 µM (active); in experiment [8], 97.7 µM (active). The compound was classed as inactive in experiment [2], in experiment [5], in experiment [7] and in experiment [10].
As to `CCCCCCCC(=O)OC`, the outcome in experiment [1], in [2], in experiment [4], in experiment [5], in [6] and in experiment [7] was inactive. Besides, the call in experiment [8] and in experiment [10] was inactive.

The values are drawn from PubChem BioAssay (EPA / NIEHS).
